This is an account of results in publication PMC7862700, “An all-to-all approach to the identification of sequence-specific readers for epigenetic DNA modifications on cytosine”.

Assay in all cases: DAPPL (digital affinity profiling via proximity ligation, sequencing); 10 mM Tris-HCl pH 7.5, 50 mM NaCl, 1 mM DTT, 4% glycerol, room temperature, 30 min; GST-TFs on glutathione beads, 16-mer random dsDNA library, 0.1% formaldehyde crosslink after washing; high values mean tight binding
One experiment has as its target T1, FEV (Homo sapiens, UniProt Q99581 1-238).
T1 sequence: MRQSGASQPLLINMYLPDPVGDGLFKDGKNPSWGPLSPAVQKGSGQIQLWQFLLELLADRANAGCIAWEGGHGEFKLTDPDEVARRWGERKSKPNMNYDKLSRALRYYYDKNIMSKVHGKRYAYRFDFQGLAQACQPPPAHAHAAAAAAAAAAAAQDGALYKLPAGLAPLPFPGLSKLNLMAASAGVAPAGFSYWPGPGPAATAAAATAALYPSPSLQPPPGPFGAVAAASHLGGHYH
The conditions noted are these: protein: recombinant; tags: N-terminal GST; dsDNA, one strand shown. The gist of the method: (§1)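 Binding signal is given per hexamer as its read frequency for a factor divided by its frequency in the tag-only sample. GST-fused human transcription factors were expressed in yeast, captured on glutathione beads, barcoded with DNA and pooled with that sample, then incubated with 200 nmole of a 16-mer random double-stranded DNA library in Tris/NaCl/DTT/glycerol buffer for 30 min at room temperature. The pools were then washed, crosslinked, proximity-ligated, amplified by PCR and sequenced on an Illumina NextSeq500.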

The next experiment deals with ETV5 (Homo sapiens, UniProt P41161 1-510). The following applies: protein: recombinant; tags: N-terminal GST; dsDNA, one strand shown. The gist of the method:
as §1

In another experiment the target is HSF1 (Homo sapiens, UniProt Q00613 1-529). The conditions noted are these: protein: recombinant; tags: N-terminal GST; chain copies: 3; dsDNA, one strand shown. The gist of the method: as §1
HSF1, sequence (Q00613 whole entry): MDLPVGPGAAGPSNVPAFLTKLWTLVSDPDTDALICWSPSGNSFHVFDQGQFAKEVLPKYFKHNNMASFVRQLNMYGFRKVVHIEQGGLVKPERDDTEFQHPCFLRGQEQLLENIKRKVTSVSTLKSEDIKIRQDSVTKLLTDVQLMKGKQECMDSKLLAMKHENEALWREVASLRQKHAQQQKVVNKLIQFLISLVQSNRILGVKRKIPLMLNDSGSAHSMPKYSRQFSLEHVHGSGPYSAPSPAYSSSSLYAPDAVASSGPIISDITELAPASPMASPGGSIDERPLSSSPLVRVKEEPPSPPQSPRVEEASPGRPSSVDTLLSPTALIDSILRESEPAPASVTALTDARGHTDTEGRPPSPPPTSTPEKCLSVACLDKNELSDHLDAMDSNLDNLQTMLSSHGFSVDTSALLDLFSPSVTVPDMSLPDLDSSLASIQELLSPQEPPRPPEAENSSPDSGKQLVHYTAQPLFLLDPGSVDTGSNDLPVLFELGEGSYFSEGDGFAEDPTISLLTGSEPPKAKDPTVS
The next experiment addresses T2, SPIC (Homo sapiens, UniProt Q8N5J4 1-248).
T2 sequence: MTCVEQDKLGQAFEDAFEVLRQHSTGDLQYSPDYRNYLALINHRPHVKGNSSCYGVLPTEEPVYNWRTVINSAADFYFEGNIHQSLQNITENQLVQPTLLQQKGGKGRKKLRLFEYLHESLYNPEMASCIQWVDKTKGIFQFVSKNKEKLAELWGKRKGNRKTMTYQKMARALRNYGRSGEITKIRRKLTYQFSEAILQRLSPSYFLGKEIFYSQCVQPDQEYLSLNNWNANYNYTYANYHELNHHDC
The conditions noted are these: protein: recombinant; tags: N-terminal GST; dsDNA, one strand shown. The procedure, abridged: as §1

Another experiment deals with ELF4 (Homo sapiens, UniProt Q99607 1-663). The following applies: protein: recombinant; tags: N-terminal GST; dsDNA, one strand shown. The procedure, abridged:
as §1

A further experiment has as its target T3, ELK4 (Homo sapiens, UniProt P28324-2 1-405).
T3 sequence: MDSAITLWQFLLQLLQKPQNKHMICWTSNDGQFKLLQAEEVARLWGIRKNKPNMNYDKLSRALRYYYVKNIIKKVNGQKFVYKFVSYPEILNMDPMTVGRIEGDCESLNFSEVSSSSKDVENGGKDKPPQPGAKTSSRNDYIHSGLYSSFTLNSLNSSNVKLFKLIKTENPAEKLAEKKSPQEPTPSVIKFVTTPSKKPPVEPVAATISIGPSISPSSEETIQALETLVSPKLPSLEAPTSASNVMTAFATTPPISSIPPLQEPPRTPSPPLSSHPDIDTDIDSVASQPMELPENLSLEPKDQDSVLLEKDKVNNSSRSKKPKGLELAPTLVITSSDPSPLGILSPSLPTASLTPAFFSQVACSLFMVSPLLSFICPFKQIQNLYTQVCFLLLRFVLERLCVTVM
The conditions noted are these: protein: recombinant; tags: N-terminal GST; dsDNA, one strand shown. The procedure, abridged: as §1

In another experiment the target is T4, ETV2 (Homo sapiens, UniProt O00321 1-342).
T4 sequence: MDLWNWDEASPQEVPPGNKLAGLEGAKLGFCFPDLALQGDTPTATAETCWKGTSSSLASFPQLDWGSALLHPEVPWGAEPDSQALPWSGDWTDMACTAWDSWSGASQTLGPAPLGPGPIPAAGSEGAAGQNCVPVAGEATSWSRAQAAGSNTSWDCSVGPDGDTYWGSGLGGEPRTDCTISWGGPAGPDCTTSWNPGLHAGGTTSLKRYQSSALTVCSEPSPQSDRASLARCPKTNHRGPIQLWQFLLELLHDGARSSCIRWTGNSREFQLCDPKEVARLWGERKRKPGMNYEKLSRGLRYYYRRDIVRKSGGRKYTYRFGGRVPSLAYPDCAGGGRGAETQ
The following applies: protein: recombinant; tags: N-terminal GST; dsDNA, one strand shown. The procedure, abridged: as §1

A further experiment concerns the target T5, ELF3 (Homo sapiens, UniProt P78545 1-371).
T5 sequence: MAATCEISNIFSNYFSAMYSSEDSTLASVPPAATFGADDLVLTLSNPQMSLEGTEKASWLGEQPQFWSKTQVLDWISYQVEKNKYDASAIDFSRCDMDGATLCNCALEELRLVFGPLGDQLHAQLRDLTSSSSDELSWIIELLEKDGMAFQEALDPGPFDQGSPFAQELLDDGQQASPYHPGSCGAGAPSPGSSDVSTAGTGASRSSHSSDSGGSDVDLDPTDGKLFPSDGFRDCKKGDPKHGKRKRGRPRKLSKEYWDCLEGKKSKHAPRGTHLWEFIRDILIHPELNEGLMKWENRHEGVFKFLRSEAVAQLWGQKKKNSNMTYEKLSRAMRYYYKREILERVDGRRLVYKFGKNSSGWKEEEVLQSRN
The following applies: protein: recombinant; tags: N-terminal GST; dsDNA, one strand shown. The gist of the method: as §1

In a further experiment the target is CRX (Homo sapiens, UniProt O43186 1-299). The following applies: protein: recombinant; tags: N-terminal GST; dsDNA, one strand shown. The gist of the method:
as §1

In the next experiment the target is ETV1 (Homo sapiens, UniProt P50549 1-477). The conditions noted are these: protein: recombinant; tags: N-terminal GST; dsDNA, one strand shown. The procedure, abridged:
as §1

The target of the next experiment is T6, ERF (Homo sapiens, UniProt P50548 1-548).
T6 sequence: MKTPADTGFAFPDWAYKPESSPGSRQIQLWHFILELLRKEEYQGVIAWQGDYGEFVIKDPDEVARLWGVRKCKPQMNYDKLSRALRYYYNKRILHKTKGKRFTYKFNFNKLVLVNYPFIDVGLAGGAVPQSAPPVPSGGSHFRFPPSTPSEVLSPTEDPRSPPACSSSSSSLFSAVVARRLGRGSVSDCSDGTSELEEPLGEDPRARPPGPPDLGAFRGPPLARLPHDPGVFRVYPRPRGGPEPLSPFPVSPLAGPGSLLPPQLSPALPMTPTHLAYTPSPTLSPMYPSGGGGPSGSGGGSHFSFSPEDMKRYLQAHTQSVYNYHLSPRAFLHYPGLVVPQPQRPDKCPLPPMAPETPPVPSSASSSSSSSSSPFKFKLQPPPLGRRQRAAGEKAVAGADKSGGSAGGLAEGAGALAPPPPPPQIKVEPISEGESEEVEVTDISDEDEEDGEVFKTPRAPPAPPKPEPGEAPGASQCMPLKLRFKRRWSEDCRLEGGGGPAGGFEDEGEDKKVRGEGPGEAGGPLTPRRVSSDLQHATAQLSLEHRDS
The conditions noted are these: protein: recombinant; tags: N-terminal GST; dsDNA, one strand shown. The gist of the method:
as §1

The target of the next experiment is T7, ETV3L (Homo sapiens, UniProt Q6ZN32 1-361).
T7 sequence: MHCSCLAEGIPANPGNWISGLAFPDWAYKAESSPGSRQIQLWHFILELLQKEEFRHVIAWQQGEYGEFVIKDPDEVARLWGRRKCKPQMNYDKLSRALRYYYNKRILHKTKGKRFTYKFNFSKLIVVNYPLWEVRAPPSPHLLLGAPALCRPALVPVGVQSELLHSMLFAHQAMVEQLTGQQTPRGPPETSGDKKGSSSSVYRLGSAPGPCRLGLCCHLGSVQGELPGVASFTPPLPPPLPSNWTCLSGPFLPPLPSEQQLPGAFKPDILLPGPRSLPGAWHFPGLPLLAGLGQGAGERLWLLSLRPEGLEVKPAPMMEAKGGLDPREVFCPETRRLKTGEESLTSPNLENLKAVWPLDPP
The following applies: protein: recombinant; tags: N-terminal GST; dsDNA, one strand shown. The procedure, abridged:
as §1

A further experiment deals with T8, ETS2 (Homo sapiens, UniProt P15036 1-469).
T8 sequence: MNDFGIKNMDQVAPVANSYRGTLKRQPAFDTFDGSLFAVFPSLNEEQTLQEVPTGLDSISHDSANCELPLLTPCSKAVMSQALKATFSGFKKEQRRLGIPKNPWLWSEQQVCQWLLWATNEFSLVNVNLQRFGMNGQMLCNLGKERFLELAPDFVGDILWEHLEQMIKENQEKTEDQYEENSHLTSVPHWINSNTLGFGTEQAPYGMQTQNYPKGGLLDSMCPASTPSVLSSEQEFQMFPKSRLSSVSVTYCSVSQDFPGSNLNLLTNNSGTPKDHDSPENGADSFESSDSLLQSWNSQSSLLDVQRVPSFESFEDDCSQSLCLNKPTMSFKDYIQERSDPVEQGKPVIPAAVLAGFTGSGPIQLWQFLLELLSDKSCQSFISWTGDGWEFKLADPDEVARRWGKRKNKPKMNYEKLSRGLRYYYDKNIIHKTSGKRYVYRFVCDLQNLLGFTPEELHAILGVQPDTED
The following applies: protein: recombinant; tags: N-terminal GST; dsDNA, one strand shown. The gist of the method: as §1

A further experiment concerns the target T9, SPDEF (Homo sapiens, UniProt O95238 1-335).
T9 sequence: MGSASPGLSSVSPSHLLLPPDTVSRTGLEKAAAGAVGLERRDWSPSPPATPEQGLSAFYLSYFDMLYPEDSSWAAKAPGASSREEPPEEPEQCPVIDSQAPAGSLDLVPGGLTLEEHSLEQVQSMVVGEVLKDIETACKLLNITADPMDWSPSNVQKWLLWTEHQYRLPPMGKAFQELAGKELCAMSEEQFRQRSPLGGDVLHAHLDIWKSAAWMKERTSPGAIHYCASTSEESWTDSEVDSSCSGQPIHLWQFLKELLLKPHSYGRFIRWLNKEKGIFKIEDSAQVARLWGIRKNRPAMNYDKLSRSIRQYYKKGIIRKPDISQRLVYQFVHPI
The conditions noted are these: protein: recombinant; tags: N-terminal GST; dsDNA, one strand shown. The gist of the method: as §1

The target of a further experiment is T10, ETV7 (Homo sapiens, UniProt Q9Y603 1-341).
T10 sequence: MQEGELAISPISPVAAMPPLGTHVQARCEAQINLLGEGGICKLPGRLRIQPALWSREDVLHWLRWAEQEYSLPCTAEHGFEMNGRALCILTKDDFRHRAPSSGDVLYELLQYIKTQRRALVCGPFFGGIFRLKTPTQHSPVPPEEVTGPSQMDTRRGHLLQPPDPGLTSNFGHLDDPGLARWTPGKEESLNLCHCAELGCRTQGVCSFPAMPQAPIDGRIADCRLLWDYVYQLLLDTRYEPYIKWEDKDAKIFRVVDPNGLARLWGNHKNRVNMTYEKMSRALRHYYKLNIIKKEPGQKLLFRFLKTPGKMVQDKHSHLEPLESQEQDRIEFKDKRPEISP
The following applies: protein: recombinant; tags: N-terminal GST; dsDNA, one strand shown. The procedure, abridged: as §1

For the next experiment, the target named is T11, ELF5 (Homo sapiens, UniProt Q9UKW6-2 1-255).
T11 sequence: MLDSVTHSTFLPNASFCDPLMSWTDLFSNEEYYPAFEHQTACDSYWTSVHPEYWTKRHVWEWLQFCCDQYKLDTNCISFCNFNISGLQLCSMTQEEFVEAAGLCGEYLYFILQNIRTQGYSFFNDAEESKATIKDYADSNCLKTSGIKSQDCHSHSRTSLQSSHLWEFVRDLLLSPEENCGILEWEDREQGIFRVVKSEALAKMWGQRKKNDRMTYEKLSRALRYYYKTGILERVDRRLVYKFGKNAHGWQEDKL
The conditions noted are these: protein: recombinant; tags: N-terminal GST; dsDNA, one strand shown. The procedure, abridged:
as §1

Another experiment addresses T12, ETV3 (Homo sapiens, UniProt P41162-2 1-143).
T12 sequence: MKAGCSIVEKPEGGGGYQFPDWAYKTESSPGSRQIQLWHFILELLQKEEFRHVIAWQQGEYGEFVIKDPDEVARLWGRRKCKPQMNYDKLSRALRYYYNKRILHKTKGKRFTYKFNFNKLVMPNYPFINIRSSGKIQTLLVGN
The following applies: protein: recombinant; tags: N-terminal GST; dsDNA, one strand shown. The gist of the method:
as §1

The target of another experiment is ETV6 (Homo sapiens, UniProt P41212 1-452). The following applies: protein: recombinant; tags: N-terminal GST; dsDNA, one strand shown. The procedure, abridged: as §1
ETV6, sequence (P41212 whole entry): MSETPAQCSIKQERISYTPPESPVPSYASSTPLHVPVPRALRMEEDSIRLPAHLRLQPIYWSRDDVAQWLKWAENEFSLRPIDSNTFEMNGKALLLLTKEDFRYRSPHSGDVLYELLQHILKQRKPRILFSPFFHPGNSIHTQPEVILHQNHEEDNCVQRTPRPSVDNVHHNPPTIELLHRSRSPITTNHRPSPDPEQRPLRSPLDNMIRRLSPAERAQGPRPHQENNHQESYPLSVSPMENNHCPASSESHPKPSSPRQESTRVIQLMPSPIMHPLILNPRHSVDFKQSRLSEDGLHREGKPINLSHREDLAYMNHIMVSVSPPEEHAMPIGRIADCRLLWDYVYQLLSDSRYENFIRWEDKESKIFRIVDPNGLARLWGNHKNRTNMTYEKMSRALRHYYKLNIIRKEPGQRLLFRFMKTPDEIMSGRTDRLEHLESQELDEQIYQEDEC

ELF4, sequence (Q99607 whole entry): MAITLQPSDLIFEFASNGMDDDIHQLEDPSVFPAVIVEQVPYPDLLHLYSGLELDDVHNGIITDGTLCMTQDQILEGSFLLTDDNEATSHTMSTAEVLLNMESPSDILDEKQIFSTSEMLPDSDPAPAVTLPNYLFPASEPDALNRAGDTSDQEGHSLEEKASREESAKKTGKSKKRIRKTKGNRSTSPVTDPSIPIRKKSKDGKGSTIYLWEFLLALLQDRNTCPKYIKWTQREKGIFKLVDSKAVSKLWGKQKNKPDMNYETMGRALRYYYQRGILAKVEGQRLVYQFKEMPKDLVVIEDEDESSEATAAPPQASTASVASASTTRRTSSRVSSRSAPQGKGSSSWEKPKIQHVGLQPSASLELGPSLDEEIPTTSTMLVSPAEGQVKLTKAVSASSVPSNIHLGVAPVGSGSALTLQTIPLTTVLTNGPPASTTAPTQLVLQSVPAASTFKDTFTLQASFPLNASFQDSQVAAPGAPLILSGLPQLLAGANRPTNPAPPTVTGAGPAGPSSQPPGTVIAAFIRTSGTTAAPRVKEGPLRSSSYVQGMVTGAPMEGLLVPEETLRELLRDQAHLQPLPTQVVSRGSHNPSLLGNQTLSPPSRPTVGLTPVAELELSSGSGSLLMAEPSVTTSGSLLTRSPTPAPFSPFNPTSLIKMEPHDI
CRX, sequence (O43186 whole entry): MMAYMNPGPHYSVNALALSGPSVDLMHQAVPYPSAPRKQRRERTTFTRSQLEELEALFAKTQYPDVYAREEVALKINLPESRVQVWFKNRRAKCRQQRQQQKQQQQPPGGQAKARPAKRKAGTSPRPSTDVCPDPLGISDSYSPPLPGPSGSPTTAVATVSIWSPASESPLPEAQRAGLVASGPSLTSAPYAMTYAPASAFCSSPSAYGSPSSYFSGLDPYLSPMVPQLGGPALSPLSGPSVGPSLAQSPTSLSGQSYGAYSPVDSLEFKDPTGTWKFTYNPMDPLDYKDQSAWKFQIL
ETV1, sequence (P50549 whole entry): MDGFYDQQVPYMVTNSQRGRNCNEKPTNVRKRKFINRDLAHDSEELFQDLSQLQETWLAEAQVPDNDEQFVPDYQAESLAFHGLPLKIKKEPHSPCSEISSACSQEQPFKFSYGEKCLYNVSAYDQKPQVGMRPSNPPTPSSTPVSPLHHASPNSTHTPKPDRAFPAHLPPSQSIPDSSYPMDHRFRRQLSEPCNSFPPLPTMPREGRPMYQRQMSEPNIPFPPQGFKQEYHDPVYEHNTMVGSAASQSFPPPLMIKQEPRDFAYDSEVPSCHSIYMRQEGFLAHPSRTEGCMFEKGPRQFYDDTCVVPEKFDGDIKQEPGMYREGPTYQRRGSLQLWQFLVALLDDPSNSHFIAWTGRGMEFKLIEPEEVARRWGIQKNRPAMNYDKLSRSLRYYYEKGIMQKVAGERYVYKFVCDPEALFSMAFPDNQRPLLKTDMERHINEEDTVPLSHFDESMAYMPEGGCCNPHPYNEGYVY
ETV5, sequence (P41161 whole entry): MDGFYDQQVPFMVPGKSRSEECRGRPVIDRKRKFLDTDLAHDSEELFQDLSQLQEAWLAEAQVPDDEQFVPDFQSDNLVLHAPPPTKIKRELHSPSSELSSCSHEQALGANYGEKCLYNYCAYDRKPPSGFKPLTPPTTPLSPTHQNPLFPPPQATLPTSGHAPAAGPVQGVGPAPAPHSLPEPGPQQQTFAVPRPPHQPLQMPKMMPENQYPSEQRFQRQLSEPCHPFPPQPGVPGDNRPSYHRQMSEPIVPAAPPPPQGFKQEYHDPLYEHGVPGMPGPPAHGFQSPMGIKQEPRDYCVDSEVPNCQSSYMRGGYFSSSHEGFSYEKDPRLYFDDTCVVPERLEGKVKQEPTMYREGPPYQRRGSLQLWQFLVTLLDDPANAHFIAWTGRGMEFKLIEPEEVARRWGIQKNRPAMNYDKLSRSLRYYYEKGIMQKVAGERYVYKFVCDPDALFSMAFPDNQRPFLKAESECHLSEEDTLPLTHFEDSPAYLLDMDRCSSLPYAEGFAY

As to AATACC, the binding signal with FEV is 1.23 fold enrichment (6-mer frequency, TF over GST control); with ETV5, 1.13 fold enrichment (6-mer frequency, TF over GST control); with HSF1 it was 1.19 fold enrichment (6-mer frequency, TF over GST control); in the experiment with SPIC, 1.15 fold enrichment (6-mer frequency, TF over GST control); in the experiment with ELF4, 1.1 fold enrichment (6-mer frequency, TF over GST control); in the experiment with ELK4 it was 1.11 fold enrichment (6-mer frequency, TF over GST control). Further, the binding signal is 1.17 fold enrichment (6-mer frequency, TF over GST control) with ETV2; 1.12 fold enrichment (6-mer frequency, TF over GST control) in the experiment with ELF3; 1.44 fold enrichment (6-mer frequency, TF over GST control) with CRX; 1.22 fold enrichment (6-mer frequency, TF over GST control) with ETV1; 1.29 fold enrichment (6-mer frequency, TF over GST control) in the experiment with ERF; 1.15 fold enrichment (6-mer frequency, TF over GST control) with ETV3L. For the same sequence, the binding signal is 1.21 fold enrichment (6-mer frequency, TF over GST control) with ETS2; 1.11 fold enrichment (6-mer frequency, TF over GST control) with SPDEF; 1.21 fold enrichment (6-mer frequency, TF over GST control) with ETV7; 1.17 fold enrichment (6-mer frequency, TF over GST control) in the experiment with ELF5; 1.17 fold enrichment (6-mer frequency, TF over GST control) with ETV3; 1.16 fold enrichment (6-mer frequency, TF over GST control) in the experiment with ETV6.
